Cycloheximide cs – Cycloheximide Counterscreen for Small Molecule Inhibitors of Shiga Toxin | cell reporter, cycloheximide protein synthesis inhibition counterscreen | max response, % | actives 12% (n = 300,000); in the data active = max response mostly above about 13%, no sharp cut-off; inactive = mostly below about 14%; note: read at 38.3 µM for the half of the compounds with a filed dose
Marburg entry inh – qHTS for inhibitors of binding or entry into cells for Marburg Virus | Marburg virus pseudotyped entry inhibition, cell reporter | Potency, µM (doses to about 37.8 µM), actives largely listed as inhibitors | actives 1.8% (n = 300,000) | AID 540276, 2011; calls by dose curve; tested in HEK293 cells
HCV inh – qHTS Assay for Inhibitors of Hepatitis C Virus (HCV). actives 3.4% (n = 340,000). Huh7.5.1 HCVcc-Cre infection, luciferase reporter, 44 h. AID 651820, 2012. Potency, µM (series often up to 41.8 µM), usual class: inhibitors; active = well fitted inhibition curve with a large enough effect; inconclusive = small, poorly fitted or top-dose-only effect, or another doubt; inactive = no such curve, though single readings can be large or run the other way
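Whole-lifecycle infectious HCVcc-Cre system; cells 1,000/well, compound then virus (~0.5 moi) added 4 h after plating, 44 h culture. Luciferase read 15 sec following 15 min substrate incubation, room temp.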
FMDV inh – High Throughput Screening for Foot and Mouth Disease Virus Antivirals | AID 1159524, 2015 | Potency, µM (top dose mostly 57.9 µM), hits mostly inhibitors | FMDV antiviral cell-based qHTS | actives 1.2% (n = 410,000); calls by dose curve; tested in HEK293T cells; note: read-out not given here; nearly all actives have a fitted effect of over 45% in size
Lassa entry inh – qHTS for Inhibitors of binding or entry into cells for Lassa Virus. Lassa virus pseudotype entry inhibition, cell reporter. Potency, µM (series often up to 37.9 µM), usual class: inhibitors. actives 1.2% (n = 300,000); calls by dose curve; tested in HEK293 cells; note: nearly all actives have a fitted effect of over 50% in size
Shiga toxin inh – A qHTS for Small Molecule Inhibitors of Shiga Toxin; Vero cells, Shiga toxin protein synthesis inhibition reporter; inhibition, % at 38.7 µM; actives 9.2% (n = 290,000); in the data active = inhibition mostly above about 28%, no sharp cut-off; inactive = mostly below about 43%
Of the large screens only hits and unclear results are named; the others gave an inactive call. Only some compounds are listed: those with a hit (about 13% of all), similar ones and a draw of the others.

O=C(NC1CCCCC1)C(c1ccccc1)N(Cc1ccc2c(c1)OCO2)C(=O)c1cnsn1 (stereo unspecified)	Marburg entry inh 11µM, Lassa entry inh inconclusive
Cc1occc1-c1nc(-c2ccccn2)no1	Cycloheximide cs 26.4, Marburg entry inh 11.2µM, HCV inh inconclusive, Lassa entry inh inconclusive, Shiga toxin inh 67.9
COc1ccc(-n2nc3cc(C)c(NC(C)=O)cc3n2)cc1	Cycloheximide cs 32, Marburg entry inh inconclusive, Lassa entry inh inconclusive, Shiga toxin inh 140
CCOc1ccc(CNC(=O)c2ccc3oc(=O)n(Cc4ccccc4)c3c2)cc1	FMDV inh inconclusive, Lassa entry inh 5µM (no result: Cycloheximide cs, Marburg entry inh, HCV inh, Shiga toxin inh)
NC(=O)c1ccccc1Nc1nc2nc3ccccc3c(=O)n2cc1Br	Cycloheximide cs 15.3, Marburg entry inh inconclusive, Shiga toxin inh 38.0
O=c1cccccc1NN=C1CCCCC1	Cycloheximide cs 35, Marburg entry inh inconclusive, Shiga toxin inh 80
Cc1nc2nc(SCC(=O)NCCCN3CCCCCC3)nn2c(C)c1Cc1ccccc1Cl	HCV inh inconclusive (no result: Marburg entry inh, Lassa entry inh)
O=C(c1cc2ccccc2oc1=O)N1CCN(c2ccccn2)CC1	none
Oc1ccc(Cl)cc1CNc1ccccn1	Cycloheximide cs 15, Lassa entry inh inconclusive
Cc1ccc(N(C(=O)c2csnn2)C(C(=O)NC(C)(C)C)c2ccncc2)cc1 (stereo unspecified)	none (no result: FMDV inh)
CC(NC(=O)C1CCN(S(=O)(=O)Cc2ccccc2)CC1)c1ccccc1 (stereo unspecified)	Marburg entry inh inconclusive (no result: Cycloheximide cs, HCV inh, Shiga toxin inh)
CCc1nnc(NC(=O)CN2CC(C)OC(C)C2)s1 (stereo unspecified)	none (no result: Marburg entry inh, Lassa entry inh)
CC(CO)NS(=O)(=O)c1cccc(Cl)c1F (stereo unspecified)	none (no result: Cycloheximide cs, Marburg entry inh, HCV inh, Lassa entry inh, Shiga toxin inh)
Cc1ccc(-c2nc3ccc(Cl)cc3n2OC(C)C(=O)O)cc1 (stereo unspecified)	Cycloheximide cs 35.8, Shiga toxin inh 82.9 (no result: Marburg entry inh, Lassa entry inh)
CNC(=O)c1nc(C)n(-c2cc(Cl)cc(Cl)c2)n1	none
COc1ccc(CNC(=O)Cc2c(C)c3c(O)cc(C)cc3oc2=O)cc1	Marburg entry inh inconclusive (no result: Cycloheximide cs, HCV inh, Shiga toxin inh)
Cc1cc(C)cc(NC(=O)Nc2ccc(Cl)cn2)c1	none (no result: Marburg entry inh, Lassa entry inh)
N#C/C(=C\c1ccc2c(c1)OCO2)C(=O)NCc1ccco1	none
O=C(Nc1cc2c(oc1=O)CCCC2=O)c1cccc(Cl)c1	Shiga toxin inh 61
Cc1oc(=O)cc(OCc2ccccc2)c1C	none (no result: Cycloheximide cs, Marburg entry inh, Lassa entry inh, Shiga toxin inh)
COc1cc(/C=N/NC(=S)Nc2cccc(C(=O)O)c2)ccc1O	Cycloheximide cs 12.1, Marburg entry inh inconclusive, FMDV inh inconclusive, Lassa entry inh inconclusive
Cc1ccc(S(=O)(=O)NCc2ccc(C(=O)NCCN(Cc3ccccc3)C(C)C)cc2)cc1	Marburg entry inh 11µM, HCV inh inconclusive
O=C1/C(=C/c2ccncc2)CCC/C1=C\c1ccncc1	HCV inh 6.3µM, FMDV inh 14µM (no result: Marburg entry inh, Lassa entry inh)
O=C(Nc1ccc2c(c1)OCCO2)C1CCN(C(=O)c2ccc([N+](=O)[O-])cc2)CC1	none (no result: Marburg entry inh, Lassa entry inh)
COc1cc(C(=O)NCc2ccc(C)cc2)ccc1OC(F)F	Lassa entry inh inconclusive
Cc1cccc(OCc2nnc(SCC(=O)N3CCN(c4ccccc4)CC3)o2)c1C	FMDV inh inconclusive
COc1ccc(-c2cnnc(N/N=C/c3ccc(O)c(OC)c3)n2)cc1	Cycloheximide cs 20, Marburg entry inh inconclusive, HCV inh inconclusive, Lassa entry inh 5.8µM
O=[N+]([O-])c1ccc(Sc2n[nH]c(-c3ccccc3)n2)nc1	Cycloheximide cs 41
COc1ccc(OC(C)C(=O)Nc2ccc([N+](=O)[O-])cc2)cc1 (stereo unspecified)	FMDV inh inconclusive, Lassa entry inh inconclusive
N#CC(C(=O)c1ccccc1)=C1SCCS1	Cycloheximide cs 35.0, Lassa entry inh inconclusive, Shiga toxin inh 58.0
O=C(COC(=O)/C=C/c1cccc(F)c1)NC1CC1	none (no result: Cycloheximide cs, Shiga toxin inh)
COC(=O)c1cccc(S(=O)(=O)N(Cc2ccco2)Cc2cc3cc(OC)ccc3[nH]c2=O)c1	HCV inh inconclusive, FMDV inh 22µM, Lassa entry inh inconclusive
CC(C)NC(=O)CSc1nc(-c2cccs2)cc(-c2ccccc2)c1C#N	HCV inh inconclusive
COc1ccc(C(=O)c2ccc(N3CCOCC3)cc2)c(OC)c1	Cycloheximide cs 14.1, Marburg entry inh inconclusive, Lassa entry inh inconclusive
O=S1(=O)c2ccccc2N=NN1Cc1cc(Cl)cc(Cl)c1	none (no result: HCV inh, FMDV inh, Lassa entry inh)
CC(=O)Nc1ccc(C=C(C(C)=O)C(C)=O)cc1	FMDV inh 32µM
CCC(=O)Nc1ccc(C(=O)Nc2ccc(OC)cc2[N+](=O)[O-])cc1	none
O=C(Nc1cccc(C(F)(F)F)c1)Nc1ccc2snnc2c1	Marburg entry inh inconclusive, Lassa entry inh inconclusive (no result: Cycloheximide cs, HCV inh, Shiga toxin inh)
COc1ccc(NC(=S)NCCc2ccc(F)cc2)c(OC)c1	none
O=C(Nc1cc([N+](=O)[O-])ccc1F)c1cccs1	Marburg entry inh inconclusive
CCOc1ccccc1NC(=O)/C(C#N)=C/c1c(C)nn(-c2ccccc2)c1Cl	Lassa entry inh inconclusive
CC(C)C(C)NC(=O)Cn1cnc2c(oc3ccccc32)c1=O (stereo unspecified)	Cycloheximide cs 17, Marburg entry inh inconclusive
Cc1cccc(NC(=O)c2cccc(OC(=S)N3CCOCC3)c2)c1	HCV inh inconclusive, Lassa entry inh inconclusive
CC(C)Oc1ccc(C2CC(=O)NC2=O)cc1 (stereo unspecified)	none
COc1ccc(CN=C2Nc3ccccc3CS2)cc1	Cycloheximide cs 30, Marburg entry inh inconclusive, Lassa entry inh inconclusive
CCn1nnnc1SCC(=O)N1CCc2ccccc21	Marburg entry inh inconclusive, Lassa entry inh inconclusive (no result: Cycloheximide cs, Shiga toxin inh)
COc1ccccc1N(CC(O)Cn1c2ccccc2c2ccccc21)S(=O)(=O)c1ccccc1 (stereo unspecified)	Marburg entry inh inconclusive, HCV inh inconclusive, Lassa entry inh 26µM
O=C(CSc1nnc(NC(=O)c2ccccc2)s1)NC1CCCC1	Cycloheximide cs 17, Marburg entry inh inconclusive
O=C(Nc1ccncc1)Nc1ccc(Br)cc1Cl	Marburg entry inh inconclusive
COc1ccc(-n2nc3ccccc3n2)cc1	Cycloheximide cs 24.1

Screening results from PubChem BioAssay.
